Among the data in ChEMBL document CHEMBL3433997, “St. Jude Leishmania screening dataset” (2016) are inhibition values, retold here.

Holding throughout (assay type): functional
For experiment [1], the target named is Solute carrier family 2, facilitated glucose transporter member 1 (Homo sapiens) (UniProt P11166). As to the kind of experiment: ST_JUDE_LEISH: Cytotoxicity at 2uM final concentration against transgenic Leishmania Mexicana promastigotes LmGLUT1 that are glucose transport deficient and complemented with the human glucose transporter GLUT1. Activity is measured by DNA content using SYBR green in vitro.

Experiment [2] has as its target Hexose transporter 1 (Plasmodium falciparum) (UniProt O97467). As to the kind of experiment: ST_JUDE_LEISH: Cytotoxicity at 2uM final concentration against transgenic Leishmania Mexicana promastigotes LmPfHT that are glucose transport deficient and complemented with the Plasmodium falciparum hexose transporter. Activity is measured by DNA content using SYBR green in vitro.

The target in experiment [3] is Glucose transporter (Leishmania mexicana) (UniProt O61059). As to the kind of experiment: ST_JUDE_LEISH: Cytotoxicity at 2uM final concentration against transgenic Leishmania Mexicana promastigotes LmGT2 that are glucose transport deficient and complemented with the L. Mexicana glucose transporter 2. Activity is measured by DNA content using SYBR green in vitro.

Sequence of Solute carrier family 2, facilitated glucose transporter member 1 (Homo sapiens) (P11166 whole entry): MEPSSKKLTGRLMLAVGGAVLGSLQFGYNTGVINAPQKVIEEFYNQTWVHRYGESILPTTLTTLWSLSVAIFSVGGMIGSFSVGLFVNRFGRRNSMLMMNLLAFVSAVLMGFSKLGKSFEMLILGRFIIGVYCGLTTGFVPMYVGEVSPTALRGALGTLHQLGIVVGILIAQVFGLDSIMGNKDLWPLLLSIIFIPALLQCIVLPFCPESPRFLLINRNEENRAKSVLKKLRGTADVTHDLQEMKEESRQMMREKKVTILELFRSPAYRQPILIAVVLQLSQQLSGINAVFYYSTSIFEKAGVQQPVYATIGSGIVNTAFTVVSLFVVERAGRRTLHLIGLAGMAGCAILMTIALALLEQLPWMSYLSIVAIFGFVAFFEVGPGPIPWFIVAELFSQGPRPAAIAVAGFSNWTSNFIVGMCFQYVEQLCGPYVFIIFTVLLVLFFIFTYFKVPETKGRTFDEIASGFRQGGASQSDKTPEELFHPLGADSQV

What is called inhibition is the change of the read-out against control, counted positive when it falls. As to `CN1CCC(C(=O)Nc2ccc(-c3cccc(-c4nc5cc(F)ccc5[nH]4)c3)cc2)CC1`, the inhibition was 8.95% in experiment [1], 9.27% in experiment [2] and 8.51% in experiment [3].

Take `CCc1ccc(CN2CCC(CNC(=O)c3cc(-c4ccccc4Cl)cs3)C2)cc1` (stereo not drawn): the inhibition in experiment [1] is 7.86%; in experiment [2] it was 8.8%; in experiment [3], 10.8%.

Consider `COc1ccccc1C1CCN(C2CCC(NC(=O)/C=C/c3cc(C(F)(F)F)cc(C(F)(F)F)c3)CC2)CC1` (stereo not drawn), for which the values for the inhibition in experiment [1], in experiment [2] and in experiment [3] were -3.08%, -0.91% and -2.77%, respectively.

As to `O=c1ccc2ccc(F)c3c2n1CC3CN1CCC(NCc2cccc(-c3ccccc3F)c2)CC1` (stereo not drawn), the figures for the inhibition in experiment [1], in experiment [2] and in experiment [3] were 19.1%, 22.3% and 11.4%, respectively.

Take `CSCCCN1CCC(O)(c2ccc3oc(C(=O)Nc4ccc5sc(C)nc5c4)cc3c2)CC1`: the inhibition turned out to be 23.3% in experiment [1], 24.5% in experiment [2] and 14.7% in experiment [3].

As for `COc1cccc(Nc2nc(Nc3cccc(C#N)c3)cc(C(F)(F)F)n2)c1`, the inhibition in experiment [1] was determined as 6.5%; in experiment [2] it was 6.64%; in experiment [3] it was 6.05%.

For `CCc1ccccc1OCCCON1C(=N)N=C(N)NC1(C)C`, the inhibition is 28.6% in experiment [1], 37.9% in experiment [2] and 29.2% in experiment [3].

Turning to `CN1CCC(Oc2ccc(CN3CC[C@H](NC(=O)c4ccc(F)c(F)c4)C3)c3ccccc23)C1` (stereo partly drawn), the inhibition in experiment [1] amounted to 1.65%; in experiment [2], 1%; in experiment [3] it was 2.7%.

In the case of `O=C(Nc1cccc(CN2CCCN(Cc3ccc(O)cc3)CC2)c1)c1ccc(-c2ccccc2)cc1`, the inhibition is 1.14% in experiment [1], 0.52% in experiment [2] and -2.97% in experiment [3].

Turning to `N#Cc1cccc(CN2CCCN(c3ccc(NC(=O)c4cccs4)cc3)CC2)c1`, the inhibition in experiment [1] came to 4.81%; in experiment [2], 4.44%; in experiment [3], 4.34%.

Take `Cc1nc2ccccc2n1C1CC2CCC(C1)N2CCC1(c2ccccc2)CCN(C(=O)Nc2ccc(C(F)(F)F)cc2)CC1` (stereo not drawn): the inhibition in experiment [1] was 4.65%; in experiment [2], 4.07%; in experiment [3], 1.78%.

On to `O=C(NCCc1ccc(F)cc1)c1ccc(N2CCN(c3ccncc3)CC2)nc1`, for which the inhibition in experiment [1] is 2.72%; in experiment [2], 0.74%; in experiment [3], -4.35%.

In the case of `O=C(OCc1ccccn1)c1nc2ccccc2[nH]1`, the inhibition is 0.81% in experiment [1], 2.57% in experiment [2] and 0.92% in experiment [3].

Regarding `Cc1cc(-c2ccc(O)c(CNC3CCCCC3)c2)cnc1N`, the inhibition came out at 0.43% in experiment [1], 10.3% in experiment [2] and 0.95% in experiment [3].

In the case of `Cc1cc(Nc2ccncc2)n2nc(C)c(-c3ccccc3Cl)c2n1`, the values for the inhibition in experiment [1], in experiment [2] and in experiment [3] were 2.97%, 1.58% and 6.28%, respectively.

`Cc1ccc2c(Cl)c(C(=O)N3CCCc4ccccc43)sc2c1`: the inhibition in experiment [1] was found to be 5.28%; in experiment [2], 3.86%; in experiment [3] it was 3.16%.

Consider `O=C(N[C@@H](CC1CCCCC1)C(=O)NCCN1CCCC1)c1ccc(O)c(-c2cccc(C(F)(F)F)c2)c1`, for which the figures for the inhibition in experiment [1], in experiment [2] and in experiment [3] were -0.44%, -0.43% and 0.16%, respectively.

For the compound `CCc1ccc(NC(=O)c2ccc(CN3CCCN(Cc4ccc(C)s4)CC3)cc2)cc1`, the values for the inhibition in experiment [1], in experiment [2] and in experiment [3] were 3.79%, 5.06% and 2.95%, respectively.

With `CN(C)CCNCc1ccc(-c2ccc3c(Nc4ccc(Cl)cc4F)ccnc3c2)o1`, the inhibition in experiment [1] was 1.23%; in experiment [2], 0.82%; in experiment [3] it was -1.76%.

Turning to `COc1nc2c(CCN3CC[C@H](NCc4cc(C#N)c5c(c4)CCO5)[C@H](O)C3)ccnc2cc1F`, the inhibition was determined as 8.01% in experiment [1], 8.15% in experiment [2] and 0.58% in experiment [3].

On to `O=C(O)C[C@H](NC(=O)[C@@H]1CCCN1C(=O)c1cccc(-c2ccc(Cl)c(Cl)c2)c1)C(=O)O`, for which the inhibition stood at 1.31% in experiment [1], 0.14% in experiment [2] and 1.61% in experiment [3].

For the compound `CCC(C)c1ccc(Nc2nc(C)cc(N(CC)CCCN3CCCCC3)n2)cc1` (stereo not drawn), the inhibition is -1.09% in experiment [1], 0.87% in experiment [2] and 1.67% in experiment [3].

Take `COc1ccc(C(=O)Nc2cc(Cl)c3c(c2)C2CCCN2CC3)cc1C(F)(F)F` (stereo not drawn): the inhibition in experiment [1] was 3.22%; in experiment [2] it was 2.02%; in experiment [3], -1.06%.

On to `COc1ccc(Cn2ncc3c4c(N)nc(N)nc4ccc32)cc1OC`, for which the inhibition in experiment [1] turned out to be 86.6%; in experiment [2] it was 82.8%; in experiment [3] it was 73%.

Regarding `COCCNCc1ncsc1-c1ccc2c(Nc3cc(O)c(Cl)cc3F)ccnc2c1`, the inhibition in experiment [1] turned out to be 3.19%; in experiment [2], 3.29%; in experiment [3], 1.41%.

`COc1cccc(-c2cc(C(=O)Nc3ccc4[nH]c(-c5ccccc5)nc4c3)[nH]n2)c1`: the results for the inhibition in experiment [1], in experiment [2] and in experiment [3] were 4.77%, 3.14% and 1.09%, respectively.

With `CCN(CC)S(=O)(=O)n1ncc2c3c(N)nc(N)nc3ccc21`, the inhibition in experiment [1] was -2.64%; in experiment [2] it was 0.17%; in experiment [3] it was -2.31%.

With `CCCCN(CCCC)CCNC(=O)c1cc(OC(F)(F)F)ccc1O`, the inhibition in experiment [1] turned out to be 1%; in experiment [2], 0.8%; in experiment [3], 0.03%.

In the case of `CCC[C@@H]([C@@H](CC1CCCCC1)C(=O)N[C@H](C(=O)Nc1ccccn1)[C@H](C)CC)N(O)C=O`, the inhibition in experiment [1] was found to be 3.49%; in experiment [2], 3.35%; in experiment [3], 2.88%.

As to `Cc1cccc(NC(=O)N(Cc2cc3cc(C)cc(C)c3[nH]c2=O)C2CC2)c1`, the inhibition in experiment [1] worked out at 9.62%; in experiment [2] it was 10.1%; in experiment [3] it was 6.55%.

On to `CS(=O)(=O)CCNCc1ccc(-c2ccc3ncnc(Nc4ccc(OCc5ccccc5)c(Cl)c4)c3c2)o1`, for which the inhibition was -0.18% in experiment [1], -1.51% in experiment [2] and -1.49% in experiment [3].

In the case of `CCOC(=O)CNC(=O)N(CCN(Cc1ccccc1)C(=O)NCC(=O)OCC)Cc1ccccc1`, the figures for the inhibition in experiment [1], in experiment [2] and in experiment [3] were 0.94%, 2.07% and 1.35%, respectively.

For the compound `Cc1ccccc1C1CCN(C2CCC(NC(=O)c3cc(-c4ccc(Cl)cc4)cs3)CC2)CC1` (stereo not drawn), the inhibition in experiment [1] was 2.23%; in experiment [2], 3.13%; in experiment [3] it was -2.52%.

Consider `N#CCCN1CCN(Cc2cccc(-c3ccc(-c4nc5cc(C(F)(F)F)ccc5[nH]4)cc3)c2)CC1`, for which the values for the inhibition in experiment [1], in experiment [2] and in experiment [3] were 3.02%, 2.73% and 2.78%, respectively.

`O=[N+]([O-])c1cccc(C=NNc2nc(=Nc3ccccc3)[nH]c(=Nc3ccccc3)[nH]2)c1`: the inhibition in experiment [1] was 4.34%; in experiment [2] it was 7.8%; in experiment [3], -0.18%.

`O=C(Cc1c[nH]cn1)Nc1cccc(-c2cccc(-c3nc4cc(F)ccc4[nH]3)c2)c1`: the inhibition is -1.27% in experiment [1], -0.43% in experiment [2] and -2.58% in experiment [3].
